Screening data deposited in PubChem by National Center for Advancing Translational Sciences (NCATS).
In the library only some 19% were active in any assay of this set; here they are far more common.
uPA surface inh – blocks generation of uPA at the cell surface; Potency, µM (titrated, usually from 38.3 µM), without a hit: top-dose activity change, negative = inhibition, most hits filed as inhibitors; AID 540303; hit rate 0.31% among 330,000; cell surface uPA generation assay, qHTS; active = well fitted inhibition curve with a large enough effect; inconclusive = small, poorly fitted or top-dose-only effect; inactive = no such curve, though single readings can be large or run the other way; tested in mouse RAW 264.7 cells; note: potency is the fitted concentration of half-maximal effect; nearly all actives have a fitted effect of over 55% in size
DT40 TDP1 no CPT – qHTS for Inhibitors of human tyrosyl-DNA phosphodiesterase 1 (TDP1): qHTS in cells in absence of CPT; DT40 Tdp1-/- hTDP1 cells, no CPT, ATP luminescence, 48 h; Potency, µM (highest dose often 46.2 µM), without a hit: at the top dose activity change, negative = growth inhibition, most hits filed as inhibitors; hit rate 15% among 420,000; AID 686978, 2013; note: potency is the fitted concentration of half-maximal effect; nearly all actives have a fitted effect of over 55% in size
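DT40 Tdp1-/-;hTDP1 cells, no CPT (DMSO vehicle only), 400 cells/well; compounds pin-transferred; ≥48 hr, 37 °C; CellTiter-Glo 30 min RT dark, luminescence read.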
HT1080 IDH1KD tx – HT-1080 IDH1 knockdown cell toxicity (counter line); hit rate 2% among 360,000; HT-1080 IDH1 knockdown viability, ATP luminescence, 48 h; Potency, µM (doses to about 46.1 µM), for inactives: at the top dose activity, negative = toxicity, most hits filed as cytotoxic; AID 686971;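 note: potency is the fitted concentration of half-maximal effect; 0% = DMSO wells and -100% = cell-free medium wells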
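In this qHTS, HT-1080 cells depleted of IDH1 are exposed for 48 h at 37 °C to compound titrations. Toxicity is scored from CellTiter-Glo luminescence, with DMSO as full viability and medium alone as none.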
IL1B secr inh – blocks inflammasome-driven IL-1 beta release; hit rate 4.7% among 360,000; AID 743279; activity change, % at 57.5 µM; THP-1 LPS/ATP IL-1B secretion, AlphaLISA, 16 h; hits give low values; in the data active = activity change below about -50%; inconclusive = mostly about -30% to -49%
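Secreted IL-1B measured by AlphaLISA bead assay after 16 h compound exposure of THP-1 cells; compounds (final up to 57.5 uM) added 1 h before LPS (250 ng/mL) and ATP (1.25 mM) stimulation; lower signal means less secretion.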
TDP1 cell CPT – DT40-hTDP1 cell growth loss with CPT; chicken DT40 Tdp1-/-;hTDP1 cells + 20 nM CPT, ATP luminescence, 48 h; Potency, µM (top dose mostly 46.2 µM), without a hit: at the highest dose activity change, negative = growth inhibition, hits mostly inhibitors; hit rate 12% among 420,000; AID 686979; note: potency is the fitted concentration of half-maximal effect; nearly all actives have a fitted effect of over 55% in size
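Chicken DT40 Tdp1-/- cells stably complemented with human TDP1 were seeded at 400 cells/well in medium containing 20 nM camptothecin, exposed to pin-transferred compounds, and grown at 37 °C for at least 48 hr. Viability was read as ATP luminescence.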
HT1080-NT tox – kills 2HG-producing HT-1080-NT fibrosarcoma cells. HT-1080-NT fibrosarcoma viability, CellTiter-Glo ATP luminescence, 48 h. Potency, µM (series often up to 46.1 µM), without a hit: at the top dose activity, negative = less viability, most hits filed as cytotoxic. hit rate 1.6% among 360,000. AID 686970;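 note: NT is the 2HG producing partner of a matched IDH1 knockdown line; potency is the fitted concentration of half-maximal effect; 0% = DMSO-treated cells and -100% = media-only wells without cells; nearly all actives have a fitted effect of over 55% in size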
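Read-out is CellTiter-Glo luminescence after 10 minutes at room temperature, following 48 hours' compound treatment of HT-1080-NT cells (750 cells/well, RPMI, 5% FBS, 37 degrees C).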
Numbers without * were called inactive; i = inactive; ? = inconclusive; / = not tested or not shown; ! = a repeat was not active; [ ] = remark or other dose. Unless noted, calls come from the whole dose curve; as a rule, active = well fitted curve in the direction sought with a large enough effect; inconclusive = small, poorly fitted or top-dose-only effect, or another doubt; inactive = no such curve, though single readings can be large; an effect the other way counts as inactive or inconclusive. Unless noted, % is set by controls: 0 for no effect and ±100 for the full control effect.

SMILES | uPA surface inh | DT40 TDP1 no CPT | HT1080 IDH1KD tx | IL1B secr inh | TDP1 cell CPT | HT1080-NT tox
COc1ccc(N2C(=O)[C@@H]3[C@H](C2=O)[C@H]2c4ccccc4C=CN2[C@@H]3C(C)=O)cc1 | -2.1% | 16.4µM* | 20.7% | 0.0 | ? | 9.6%
CN1CCN(S(=O)(=O)c2ccc(Sc3nnnn3-c3ccccc3)c([N+](=O)[O-])c2)CC1 | -5.9% | 3.26µM* | -7.5% | -74.0* | 2.91µM* | -5.7%
CCn1c(CC2C(=O)N(C)c3ccc(Br)cc32)nc2ccccc2c1=O (stereo not drawn) | / | 1.46µM* | / | / | 5.17µM* | /
Cc1cccc(N2C(=O)CC(Sc3nc(C)c4c(n3)CCCC4)C2=O)c1 (stereo not drawn) | / | -14.1% | 10µM* | 5.5 | ? | 7.08µM*
Cc1ccc(Cl)cc1NC(=O)Nc1c(C)n(C)n(-c2ccccc2)c1=O | 3.5% | -5.5% | -0.7% | i | 8.6% | -6.4%
Cc1cccc(CN2CCN(C3CN(Cc4cn(Cc5cccc(C(F)(F)F)c5)nn4)S(=O)(=O)C3)CC2)c1 (stereo not drawn) | / | 20.6µM* | -25.2% | -15.4 | ? | -18.8%
O=C(Nc1ccc(Nc2ccccc2)cc1)c1ccco1 | -9.1% | 20.6µM* | ? | -100.1* | 20.6µM* | -2.6%
CCOC(=O)C[C@H]1c2ccc(C(F)(F)F)cc2S(=O)(=O)N1C(C)(C)C | 9.8% | ? | -5.0% | 20.1 | 11.2µM*! | -1.4%
CCCCn1c(CCC(=O)O)nc2cc(S(=O)(=O)N(CC)CC)ccc21 | -3.8% | -1.2% | 2.2% | -5.4 | -5.6% | 9.5%
CC(C)c1c(C(=O)NCc2ccncc2)cnn1-c1nccc(-c2cccs2)n1 | / | -18.5% | / | / | -12.4%[9.04 µM] | /
Cc1cc(C)cc(-n2c(SCC(=O)N3CCCC3)nc3c([nH]c4ccccc43)c2=O)c1 | / | 5.5% | / | / | -6.5% | /
O=C(NCc1ccc(F)cc1)C1CCCN(S(=O)(=O)c2ccc(Br)s2)C1 (stereo not drawn) | 0.9% | ? | -0.1% | -53.1* | ? | -9.5%
COc1ccc(C2=C(C)C(N3CCC(C(=O)NCc4ccco4)CC3)=NS2(=O)=O)cc1 | / | ? | / | / | -27.5% | /
O=C(NCc1ccc(F)cc1)C1CCN(S(=O)(=O)c2ccc(Br)s2)CC1 | -0.9% | -15.9% | -16.6% | -20.9 | -20.1% | -11.4%
Cc1oc2ccc(O)c(CN3CCCCCC3)c2c1C(=O)Nc1cccc(C(F)(F)F)c1 | / | 5.17µM* | / | / | 3.66µM* | /
COc1ccccc1NS(=O)(=O)c1cccc(C(=O)NCC(c2cccs2)N2CCOCC2)c1 (stereo not drawn) | 0.1% | ? | 6.6% | -10.4 | -5.4% | 8.9%
CCN(CC)CCCNC(=S)N1CCN(c2nc(-c3ccccc3)cs2)CC1 | -5.1% | 18.4µM* | 23.1µM* | -50.1* | ? | 16.4µM*
CC(=O)c1ccc(S(=O)(=O)Nc2ccc(-c3ccc(N4CCCCC4)nn3)cc2)cc1 | / | -29.4% | / | / | -29.4% | /
Oc1ccccc1N=Nc1nc(-c2ccccc2)c(-c2ccccc2)[nH]1 | 11.9% | 2.91µM* | ? | -9.4 | 2.59µM* | ?
Cc1ccc(N2CC(C)Cn3c2nc2c3c(=O)n(Cc3cccc(Cl)c3)c(=O)n2C)cc1 (stereo not drawn) | / | -33.1% | / | / | -2.0% | /
CCc1ccc(NC(=O)[C@H](Cc2c[nH]c3ccccc23)NC(=O)[C@@H]2Cc3ccccc3CN2)cc1 | -20.3% | ? | ? | -3.0 | 18.4µM* | ?
COc1ccc(-n2ncc(C(=O)N3CCOCC3)c2C2CCN(C(=O)OC(C)(C)C)CC2)cc1 | / | -0.6% | / | / | 5.6% | /
CC(C)c1ccc(C(N)=S)cc1 | 1.0% | 25.9µM* | 3.9% | 11.7 | -0.3% | 15.8%
CCOC(=O)C1(Cc2ccccc2)CCCN(C(=O)COc2ccccc2OC)C1 (stereo not drawn) | / | 13µM* | 0.2% | -7.1 | 23.1µM* | -3.4%
